Screening data from PubChem BioAssay.
Sampled rows, rich in hits. Any-hit rate of the full collection: about 6.3%.
A340 absorber: compounds absorbing at 340 nm; compound absorbance at 340 nm, fold over control; fold change at 10 µM; 65,000 tested, under 10 active;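 active = at 10 µM dose, initial 340 nm absorbance at least 2 fold that of control wells; inactive = change under 2 fold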;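 also: initial absorbance extrapolated from kinetic A340 decline of NADH oxidation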
Spn MK inh: inhibitors of Streptococcus pneumoniae mevalonate kinase; purified MK, PK/LDH-coupled NADH absorbance 340 nm; inhibition, % at 10 µM; 65,000 tested, 0.48% active;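 active = ranked among the strongest by inhibition in the single 10 µM screen, a fixed top-ranked set picked for dose follow-up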
NADH enzymes: inhibitors of enzymes used to reach an NAD/NADH endpoint; coupled PK/LDH NADH assays, four targets; 65,000 tested, 0.02% active; IC50, µM (highest dose often 10 µM), for the others: at the highest dose inhibition;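 active = single-dose screening hits from any of four coupled enzyme assays that gave an IC50 when retested across doses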;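 also: the DPM-DC format reads NADH fluorescence rather than 340 nm absorbance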
Fluor 339 460: intrinsic fluorescence of library compounds, ex339/em460 – biochemical, MLSMR library, data from DPM-DC assay, artefact control, profiling panel. compound autofluorescence, ex339/em460 nm, NADH buffer; active compounds read high; 1 = no-compound wells, NADH background. fluorescence fold increase at 10 µM. 65,000 tested, 5.5% active. AID 709;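 active = at 10 µM, mean starting fluorescence two-fold or more over control wells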;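 also: signal is the first read of a kinetic run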
Spn PMK inh: blocks S. pneumoniae phosphomevalonate kinase. 65,000 tested, 0.49% active. purified PMK, PK/LDH-coupled NADH absorbance 340 nm. inhibition, % at 10 µM;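 active = top-ranked compounds by inhibition in the single 10 µM screen, taking a fixed number of the strongest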;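 also: 0% = full reaction with DMSO carrier and 100% = background rate without enzyme reaction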
Spn DPM-DC inh: S. pneumoniae DPM-DC inhibition | purified DPM-DC, PK/LDH coupled NADH fluorescence | calls only at 10 µM | 65,000 tested, 0.49% active;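 active = the 320 compounds with the highest percent inhibition in the single-dose primary screen, excluding strongly autofluorescent ones, cut at about 32% in these data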;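 also: kinetic rate of NADH fluorescence loss reporting ADP formed by the decarboxylase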
* marks the source's active call; other numbers are inactive results; i = inactive; x = no result given; + = active, no number.

SMILES | A340 absorber | Spn MK inh | NADH enzymes | Fluor 339 460 | Spn PMK inh | Spn DPM-DC inh
CCOC(=O)c1cc(C#N)c(SCC(=O)c2cc(C#N)c(SC)nc2C)[nH]c1=O | 1.2 | 8.0 | 12.0% | 2.04* | 16.0 | x
Cc1coc2c(C)c3oc(=O)c4c(c3cc12)CCCC4 | 1.04 | 0.0 | 1.0% | 1.33 | 2.0 | i
O=C(OCc1ccc(F)cc1Cl)c1ccccn1 | 1.01 | 10.0 | 6.0% | 1.07 | 5.0 | i
CC1(C)Cc2c(C#N)c(NC3CCCCC3)nc(-c3ccco3)c2CO1 | 1.07 | 6.0 | 4.0% | 2.16* | 2.0 | x
CN(C)CCCN1C(=O)C(O)=C(C(=O)c2cc3ccccc3o2)C1c1ccccn1 (configuration not stated) | 1.06 | 6.0 | 3.0% | 1.08 | 3.0 | i
COc1ccc(-c2cc(C(F)(F)F)nc(SCC(=O)NCc3ccco3)n2)cc1OC | 1.01 | 9.0 | 4.0% | 2.73* | 12.0 | x
CCCCOC(=O)c1ccc(NC(=O)c2cnc3n(c2=O)CCS3)cc1 | 1.07 | 2.0 | 5.0% | 2* | 10.0 | i
CCCCOC(=O)Cn1c(=O)c2c(nc(Br)n2Cc2ccccc2)n(C)c1=O | 1.02 | 9.0 | 7.0% | 1.13 | 13.0 | i
Cn1c(-c2ccc(F)cc2)cnc1SCC(=O)Nc1ccccc1N1CCOCC1 | 0.98 | 8.0 | 2.0% | 1.17 | 4.0 | i
CCOC(=O)N1CCN(C(=O)Cn2nc(-c3ccc(Cl)cc3)ccc2=O)CC1 | 1 | 0.0 | 8.0% | 1.15 | 25.0* | i
CSc1ccc(S(=O)(=O)Nc2ccc3c(c2)OCCO3)cc1 | 1.03 | 3.0 | 2.0% | 1.1 | 4.0 | i
COc1ccc2[nH]c(C)c(CN3CCC(C)CC3)c(=O)c2c1 | 1.11 | 0.0 | 4.0% | 1.73 | 0.0 | i
CCOc1cc2[nH]c(=O)n(CCCCC(=O)NC3CCCCCC3)c(=O)c2cc1OCC | 1.06 | 8.0 | 6.0% | 2.29* | 5.0 | i
Cc1onc(-c2ccccc2Cl)c1C(=O)Nc1cccc(-c2nc3ncccn3c2C)c1 | 1.02 | 0.0 | 6.0% | 5.18* | 12.0 | x
CCCCc1c(C)c2ccc(OCC(C)=O)cc2oc1=O | 1.07 | 0.0 | 2.0% | 2.34* | 4.0 | x
Cc1ccc(NC(=O)C2CCN(S(=O)(=O)c3c(C)n[nH]c3C)CC2)nc1 | 0.97 | 0.0 | 6.0% | 1.12 | 17.0 | i
CCOC(=O)c1cc2c(=O)n3ccccc3nc2n(Cc2ccccc2)c1=N | 0.98 | 3.0 | 4.0% | 2.49* | 20.0 | x
O=C(O)c1cc(S(=O)(=O)O)ccc1O | 1.03 | 1.0 | 1.0% | 1.3 | 3.0 | i
O=C(O)c1cc(-c2cccs2)nc2cc3c(cc12)OCCO3 | 1.11 | 11.0 | 6.0% | 2.15* | 0.0 | x
Cc1ccc(NC(=O)c2ccccc2O)cc1 | 1.02 | 0.0 | 2.0% | 1.34 | 0.0 | i
CCOc1cc2[nH]c(=O)n(CCCN3CCCC3=O)c(=O)c2cc1OCC | 1.02 | 3.0 | 8.0% | 2.28* | 10.0 | i
Cc1ccc(-c2cn3cccnc3n2)cc1NC(=O)c1c(-c2ccccc2Cl)noc1C | 1.03 | 0.0 | 5.0% | 5.22* | 10.0 | x
CCOC(=O)c1[nH]c2cc(OC)c(OC)cc2c1NC(=O)CN1CCN(C)CC1 | 1.14 | 7.0 | 4.0% | 3.59* | 0.0 | x
CSc1ccc(-c2cc(=O)c3ccccc3o2)cc1 | 1.06 | 0.0 | 3.0% | 2.89* | 14.0 | x
CCn1c(SCC(=O)Nc2nc(C)c(C(=O)OC)s2)nnc1C(C)C | 0.99 | 9.0 | 6.0% | 1.08 | 9.0 | i
SMILES | A340 absorber | Spn MK inh | NADH enzymes | Fluor 339 460 | Spn PMK inh | Spn DPM-DC inh
Cc1ccc(OCC(=O)N(C)CCc2ccccn2)cc1 | 1.04 | 53.0* | 20.0% | 1.1 | 6.0 | i
COc1ccc(-c2nsc3c(N4CCN(C(=O)c5ccco5)CC4)ncnc23)cc1 | 1.08 | 9.0 | 18.0% | 2.79* | 11.0 | +
CCCNC(=O)c1cccc(COCC(F)(F)C(F)F)c1 | 1.02 | 4.0 | 3.0% | 1.09 | 4.0 | i
CCn1c(N)c(C(=O)NC2CCCCC2)sc1=S | 1.1 | 6.0 | 6.0% | 1.01 | 13.0 | i
COc1cccc(CNC(=O)C2CCCN(c3nn4c(=O)cc(C)nc4s3)C2)c1 (configuration not stated) | 1.02 | 0.0 | 9.0% | 1.08 | 27.0* | i
CCOC(=O)c1ccccc1NC1OC(=O)c2ccccc21 (configuration not stated) | 1.04 | 0.0 | 8.0% | 3.63* | 16.0 | x
COc1ccccc1Cn1c2nc3ccccc3nc2c2c(=O)n(CC(C)C)cnc21 | 1.03 | 8.0 | 4.0% | 1.14 | 0.0 | i
CC(C)C1O/C(=N/C(=O)Nc2ccc(Cl)c(Cl)c2)NC1=O (configuration not stated) | 0.99 | 0.0 | 3.0% | 1.03 | 9.0 | i
COCCn1c(C)cc2c(c1=O)C(c1ccccc1F)C(C#N)=C(N)O2 (configuration not stated) | 1.01 | 2.0 | 9.0% | 1.05 | 26.0* | i
Cc1cc(N2CCCC2)nc(-c2ccccc2O)n1 | 0.98 | 7.0 | 14.0% | 2.64* | 15.0 | i
O=C(Nc1cccc(NC(=O)c2ccc(Br)o2)n1)c1ccc(Br)o1 | 1.13 | 0.0 | 10.0% | 1.37 | 20.0 | i
NC(=O)c1ccc(-c2ncc(-c3ccccc3)o2)cc1 | 1.17 | 3.0 | 11.0% | 2.08* | 18.0 | x
c1ccc(Cn2nnc3c(N4CCc5ccccc5C4)ncnc32)cc1 | 0.97 | 5.0 | 5.0% | 1.09 | 10.0 | i
O=c1cc(-c2ccncc2)oc2ccccc12 | 1.08 | 6.0 | 2.0% | 1.08 | 0.0 | i
Nc1ccc2c(C(F)(F)F)cc(=O)oc2c1 | 1.04 | 11.0 | 14.0% | 3.73* | 17.0 | x
C=CCC1(O)C(=O)Nc2ccccc21 (configuration not stated) | 0.98 | 7.0 | 2.0% | 1.03 | 10.0 | i
Cc1ccc2cc(C)c(N3CCN(c4ccccn4)CC3)nc2c1 | 1.08 | 0.0 | 4.0% | 1.47 | 0.0 | i
CCC(=O)n1nc(NCc2ccccc2OC)nc1NCc1ccccc1OC | 1.04 | 3.0 | 4.0% | 1.1 | 9.0 | i
C=CCOC(=O)N1CCN(c2cccc(C(F)(F)F)c2)CC1 | 1.02 | 9.0 | 6.0% | 1.07 | 9.0 | i
Nc1ccc2oc3ncccc3c(=O)c2c1 | 1.03 | 0.0 | 1.0% | 1.07 | 2.0 | i
CCOc1ccccc1C(=O)NCC(=O)OCC(=O)c1ccc2c(c1)OCCO2 | 1 | 0.0 | 9.0% | 1.11 | 26.0* | i
Cc1occc1-c1nnc(SCC(=O)N2CCOCC2)n1CCc1ccccc1 | 0.97 | 10.0 | 8.0% | 1.04 | 13.0 | i
